Experimental data taken from PubChem BioAssay (EPA / NIEHS).
Inconclusive results are not listed. The source made the active and inactive calls. Rule for the calls, unless noted: active = hit-call score of the fitted dose curve at least 0.9, where 1 is the maximum; inactive = score below 0.9.

What was measured:
[1] = target: Glucocorticoid receptor (Homo sapiens) (UniProt P04150); experiment: ATG_GR_TRANS: Attagene TRANS-FACTORIAL HepG2 Assay for human Glucocorticoid Receptor (GR) (AID 2282978; active = hit-call score of the fitted dose curve at least 0.9, where 1 is the maximum;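 note: activators score as hits since higher reporter transcript over DMSO is fitted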); settings: HepG2 Attagene TRANS GR reporter, mRNA transcription
Chain of Glucocorticoid receptor (Homo sapiens) (P04150 whole entry, looked up): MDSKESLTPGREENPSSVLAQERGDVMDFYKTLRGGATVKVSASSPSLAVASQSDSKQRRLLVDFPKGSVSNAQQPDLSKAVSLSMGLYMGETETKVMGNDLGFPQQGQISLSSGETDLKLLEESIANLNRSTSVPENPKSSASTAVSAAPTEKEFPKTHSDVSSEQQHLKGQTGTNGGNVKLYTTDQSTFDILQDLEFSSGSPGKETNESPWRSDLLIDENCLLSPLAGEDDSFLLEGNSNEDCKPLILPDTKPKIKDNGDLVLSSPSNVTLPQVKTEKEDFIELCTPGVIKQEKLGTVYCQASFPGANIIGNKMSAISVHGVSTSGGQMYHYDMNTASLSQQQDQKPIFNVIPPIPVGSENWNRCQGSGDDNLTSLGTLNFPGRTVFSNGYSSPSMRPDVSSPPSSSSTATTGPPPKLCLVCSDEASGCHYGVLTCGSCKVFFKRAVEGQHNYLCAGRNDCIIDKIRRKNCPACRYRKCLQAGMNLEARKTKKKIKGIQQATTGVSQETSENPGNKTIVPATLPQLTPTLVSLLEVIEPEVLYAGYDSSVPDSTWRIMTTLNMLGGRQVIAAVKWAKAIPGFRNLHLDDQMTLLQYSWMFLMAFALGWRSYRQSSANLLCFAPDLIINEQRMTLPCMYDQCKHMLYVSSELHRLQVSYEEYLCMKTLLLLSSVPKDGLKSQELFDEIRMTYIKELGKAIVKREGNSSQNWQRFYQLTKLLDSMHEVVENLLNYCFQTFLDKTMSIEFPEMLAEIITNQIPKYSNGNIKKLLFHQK
Outline: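 After 24 h incubation with test chemical, transfected HepG2 cells were lysed for RNA; reporter cDNA was amplified, FAM-labelled, HpaI-digested and sized on a capillary analyser. Signal gain relative to DMSO was scored.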

[2] = target: Bile acid receptor (Homo sapiens) (UniProt Q96RI1); experiment: ATG_FXR_TRANS: Attagene TRANS-FACTORIAL HepG2 Assay for Farnesoid X Receptor (FXR) (AID 2282979; active = hit-call score of the fitted dose curve at least 0.9, where 1 is the maximum;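 note: hits raise reporter mRNA above DMSO so AC50 marks FXR activation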); settings: HepG2 Attagene TRANS FXR-GAL4 reporter transcription
Chain of Bile acid receptor (Homo sapiens) (Q96RI1 whole entry, looked up, the tested form may be a part): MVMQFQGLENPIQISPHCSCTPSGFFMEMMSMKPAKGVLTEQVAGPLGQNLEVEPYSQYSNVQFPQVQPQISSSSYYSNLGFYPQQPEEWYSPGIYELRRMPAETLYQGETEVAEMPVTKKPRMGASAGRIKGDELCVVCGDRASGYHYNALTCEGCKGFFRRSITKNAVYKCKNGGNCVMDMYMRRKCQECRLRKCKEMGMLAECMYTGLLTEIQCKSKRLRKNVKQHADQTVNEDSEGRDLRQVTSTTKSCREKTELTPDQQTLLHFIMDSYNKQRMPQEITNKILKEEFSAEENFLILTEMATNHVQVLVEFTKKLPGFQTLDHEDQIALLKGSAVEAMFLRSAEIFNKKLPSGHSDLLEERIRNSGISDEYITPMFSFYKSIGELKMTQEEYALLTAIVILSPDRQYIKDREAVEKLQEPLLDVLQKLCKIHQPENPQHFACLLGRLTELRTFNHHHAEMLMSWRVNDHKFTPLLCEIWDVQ
Outline: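 Read-out: fluorescent reporter transcripts quantified by capillary electrophoresis after RT-PCR of total RNA. Source cells were HepG2 transiently carrying chimeric NR-GAL4 plus GAL4-UAS reporter units, dosed 24 h. Activity fitted upward relative to DMSO baseline.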

[3] = target: Hepatocyte nuclear factor 4-alpha (Homo sapiens) (UniProt P41235); experiment: ATG_HNF4a_TRANS: Attagene TRANS-FACTORIAL HepG2 Assay for human Hepatocyte Nuclear Factor 4 alpha (HNF4a) (AID 2282982; active = hit-call score of the fitted dose curve at least 0.9, where 1 is the maximum); settings: HepG2 HNF4a transactivation reporter, mRNA readout
Chain of Hepatocyte nuclear factor 4-alpha (Homo sapiens) (P41235 whole entry, looked up, the tested form may be a part): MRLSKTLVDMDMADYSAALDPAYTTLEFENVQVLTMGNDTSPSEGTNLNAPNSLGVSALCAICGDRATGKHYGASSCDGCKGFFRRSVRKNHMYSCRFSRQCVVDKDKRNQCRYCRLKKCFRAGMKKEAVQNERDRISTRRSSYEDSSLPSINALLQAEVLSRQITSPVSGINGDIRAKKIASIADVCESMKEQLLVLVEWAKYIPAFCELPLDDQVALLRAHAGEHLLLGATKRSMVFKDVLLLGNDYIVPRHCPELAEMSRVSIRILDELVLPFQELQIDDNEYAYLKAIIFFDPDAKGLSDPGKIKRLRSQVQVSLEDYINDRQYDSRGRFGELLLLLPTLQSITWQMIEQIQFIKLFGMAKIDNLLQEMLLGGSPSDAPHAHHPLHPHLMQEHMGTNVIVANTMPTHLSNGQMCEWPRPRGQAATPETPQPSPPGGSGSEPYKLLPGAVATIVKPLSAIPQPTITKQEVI
Outline: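 Readout is fluorescent reporter-transcript fragments resolved by capillary electrophoresis after RT-PCR from HepG2 cells dosed for 24 h. Cells carried transfected GAL4-UAS reporter constructs measuring exogenous NR-GAL4 chimera activity; DMSO served as baseline.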

[4] = ATG_M_32_TRANS: Attagene TRANS-FACTORIAL HepG2 Assay for M32 Transcription Factor (Internal Marker) (AID 2282984; active = hit-call score of the fitted dose curve at least 0.9, where 1 is the maximum;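 note: transcript level of a background control reporter unit measured by RT-PCR and capillary electrophoresis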); settings: HepG2 Attagene TRANS M32 internal marker reporter
Outline: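 Measures reporter mRNA induction in human HepG2 liver cells after 24 h chemical treatment. Transcripts from transiently transfected GAL4-UAS reporter units are amplified, fluorescently labelled and sized by capillary electrophoresis; gain of signal relative to DMSO.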

[5] = target: Transcriptional activator Myb (Homo sapiens) (UniProt P10242); experiment: ATG_Myb_CIS: Attagene CIS-FACTORIAL HepG2 Assay for human Myeloblastosis (Myb) Proto-Oncogene Transcription Factor (AID 2282986); settings: HepG2 Attagene CIS-FACTORIAL Myb reporter transcription; actives raise or lower the signal
Chain of Transcriptional activator Myb (Homo sapiens) (P10242 whole entry, looked up): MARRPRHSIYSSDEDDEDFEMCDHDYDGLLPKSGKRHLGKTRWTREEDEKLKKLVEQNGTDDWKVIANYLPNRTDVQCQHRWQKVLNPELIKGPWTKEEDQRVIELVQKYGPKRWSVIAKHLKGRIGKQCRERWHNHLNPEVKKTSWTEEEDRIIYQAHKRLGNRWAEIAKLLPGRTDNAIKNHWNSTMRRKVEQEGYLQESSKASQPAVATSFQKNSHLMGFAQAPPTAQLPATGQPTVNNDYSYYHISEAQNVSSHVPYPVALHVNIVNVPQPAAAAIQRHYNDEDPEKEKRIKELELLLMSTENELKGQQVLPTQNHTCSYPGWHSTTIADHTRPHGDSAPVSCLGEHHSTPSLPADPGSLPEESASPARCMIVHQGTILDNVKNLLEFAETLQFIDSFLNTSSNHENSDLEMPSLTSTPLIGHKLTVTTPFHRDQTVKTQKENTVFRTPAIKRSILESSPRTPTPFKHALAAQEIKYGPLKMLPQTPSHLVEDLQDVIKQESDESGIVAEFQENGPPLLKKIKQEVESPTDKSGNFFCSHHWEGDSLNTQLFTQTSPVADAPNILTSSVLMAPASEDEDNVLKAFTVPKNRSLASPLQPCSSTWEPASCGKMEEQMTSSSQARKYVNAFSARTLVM
Outline: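 After 24 h of compound dosing, total RNA from transfected HepG2 cells is reverse-transcribed and the reporter sequences amplified, labeled and separated by capillary electrophoresis. Values come from bidirectional fitting against DMSO.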

[6] = target: Nuclear respiratory factor 1 (Homo sapiens) (UniProt Q16656); experiment: ATG_NRF1_CIS: Attagene CIS-FACTORIAL HepG2 Assay for human Nuclear Respiratory Factor 1 (NRF1) Orphan Gene (AID 2282987); settings: HepG2 NRF1 cis-element reporter, Attagene multiplex; actives raise or lower the signal
Chain of Nuclear respiratory factor 1 (Homo sapiens) (Q16656 whole entry, looked up): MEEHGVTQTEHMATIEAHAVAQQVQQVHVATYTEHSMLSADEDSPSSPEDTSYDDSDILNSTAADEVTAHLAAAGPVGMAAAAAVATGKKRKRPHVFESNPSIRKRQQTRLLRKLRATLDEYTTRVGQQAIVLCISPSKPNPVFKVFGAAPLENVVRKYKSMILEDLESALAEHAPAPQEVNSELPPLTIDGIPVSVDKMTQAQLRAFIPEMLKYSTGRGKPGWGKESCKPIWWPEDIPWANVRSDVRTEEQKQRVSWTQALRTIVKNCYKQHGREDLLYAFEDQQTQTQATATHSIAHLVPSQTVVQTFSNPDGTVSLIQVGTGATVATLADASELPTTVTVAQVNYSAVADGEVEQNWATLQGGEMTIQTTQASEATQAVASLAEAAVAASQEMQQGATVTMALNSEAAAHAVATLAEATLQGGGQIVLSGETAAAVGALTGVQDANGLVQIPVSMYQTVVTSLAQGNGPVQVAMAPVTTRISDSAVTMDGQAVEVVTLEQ
Outline: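 Measured: fluorescent reporter-specific RT-PCR products from transfected HepG2 cells, separated by capillary electrophoresis. Exposure lasted 24 h. Analysis used bidirectional curve fitting with DMSO as negative control.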

[7] = ATG_NFI_CIS: Attagene CIS-FACTORIAL HepG2 Assay for human Nuclear Factor I (NFI) (AID 2282989); settings: HepG2 cis-regulatory reporter, NFI response element transcription; actives raise or lower the signal
Outline: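 Cells: human liver HepG2, transiently transfected with promoter-regulated reporter transcription units. Exposure 24 h. Detection: fluorescent RT-PCR products separated by capillary electrophoresis, normalised to DMSO negative control.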

[8] = target: Myc proto-oncogene protein (Homo sapiens) (UniProt P01106); experiment: ATG_Myc_CIS: Attagene CIS-FACTORIAL HepG2 Assay for human Myelocytomatosis (Myc) Proto-Oncogene Transcription Factor (AID 2282990); settings: HepG2, Attagene cis-reporter transcription factor activity; actives raise or lower the signal
Chain of Myc proto-oncogene protein (Homo sapiens) (P01106 whole entry, looked up): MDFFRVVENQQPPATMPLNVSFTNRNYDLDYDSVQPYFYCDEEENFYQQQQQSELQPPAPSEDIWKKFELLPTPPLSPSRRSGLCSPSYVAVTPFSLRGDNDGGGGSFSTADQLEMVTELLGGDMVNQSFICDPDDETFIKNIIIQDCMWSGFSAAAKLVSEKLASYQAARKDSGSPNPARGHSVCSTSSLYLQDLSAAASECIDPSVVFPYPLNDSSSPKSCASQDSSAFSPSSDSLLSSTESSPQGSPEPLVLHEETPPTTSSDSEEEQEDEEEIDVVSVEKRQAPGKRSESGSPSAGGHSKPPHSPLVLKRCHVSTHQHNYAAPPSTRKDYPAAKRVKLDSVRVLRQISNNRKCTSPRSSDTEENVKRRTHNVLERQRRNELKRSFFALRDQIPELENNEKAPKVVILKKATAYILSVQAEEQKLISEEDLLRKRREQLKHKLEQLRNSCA
Outline: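 HepG2, transient MRTU transfection (cis promoters, endogenous TFs); 24 h dosing; TriZol RNA → oligo(dT) RT → PCR → 6-FAM primer extension → HpaI cut → CE. Bidirectional fit vs DMSO.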

[9] = ATG_NF_kB_CIS: Attagene CIS-FACTORIAL HepG2 Assay for human Nuclear Factor Kappa B (NF-kB) (AID 2282991); settings: HepG2 Attagene cis-factorial NF-kB reporter mRNA; actives raise or lower the signal
Outline: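 Fluorescence of labelled RT-PCR products separated by capillary electrophoresis gives reporter mRNA levels from transfected HepG2 cells exposed 24 h; values are fitted in both directions relative to DMSO.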

[10] = ATG_NRF2_ARE_CIS: Attagene CIS-FACTORIAL HepG2 Assay for human Nuclear Factor Erythroid 2 Related Factor 2 (NFR2) response to Antioxidant Response Elements (ARE) (AID 2282992); settings: HepG2 Attagene ARE/NRF2 reporter, transcription factor activity; actives raise or lower the signal
Outline: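 Cis-factorial assay: transfected HepG2 reporter library, 24 h dosing, mRNA readout via RT-PCR/CE; DMSO-referenced bidirectional analysis.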

[11] = ATG_Oct_MLP_CIS: Attagene CIS-FACTORIAL HepG2 Assay for human Octamer-Binding Transcription Factor (Oct) (AID 2282993); settings: HepG2 Attagene cis-factorial Oct reporter, mRNA; actives raise or lower the signal
Outline: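 HepG2, transient MRTU transfection, cis promoter elements; 24 h dosing; RT-PCR/CE fluorescence read-out of reporter mRNA; fit both directions vs DMSO.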

[12] = target: Cellular tumor antigen p53 (Homo sapiens) (UniProt P04637); experiment: ATG_p53_CIS: Attagene CIS-FACTORIAL HepG2 Assay for human p53 Transcription Factor (AID 2282994); settings: HepG2 p53 cis-element reporter, Attagene mRNA; actives raise or lower the signal
Chain of Cellular tumor antigen p53 (Homo sapiens) (P04637 whole entry, looked up): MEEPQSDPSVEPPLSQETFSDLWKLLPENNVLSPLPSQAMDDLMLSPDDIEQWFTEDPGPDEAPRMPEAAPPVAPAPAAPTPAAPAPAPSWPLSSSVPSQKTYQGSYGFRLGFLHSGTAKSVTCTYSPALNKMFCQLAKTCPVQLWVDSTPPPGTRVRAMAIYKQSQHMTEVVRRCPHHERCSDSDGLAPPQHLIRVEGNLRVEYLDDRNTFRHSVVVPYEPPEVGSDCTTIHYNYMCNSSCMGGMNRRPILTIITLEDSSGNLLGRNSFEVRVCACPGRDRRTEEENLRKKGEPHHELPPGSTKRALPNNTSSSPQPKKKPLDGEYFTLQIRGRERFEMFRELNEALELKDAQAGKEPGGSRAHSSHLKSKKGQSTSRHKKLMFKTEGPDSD
Outline: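 Using HepG2 hepatoma cells carrying cis-acting multiplexed reporters, mRNA induction is detected after a 24 h exposure. Gain- and loss-of-signal responses are fitted relative to DMSO-treated cells.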

[13] = target: Oxysterols receptor LXR-beta (Homo sapiens) (UniProt P55055); experiment: ATG_LXRb_TRANS: Attagene TRANS-FACTORIAL HepG2 Assay for human Liver X Receptor beta (LXRb) (AID 2282981; active = hit-call score of the fitted dose curve at least 0.9, where 1 is the maximum); settings: HepG2 Attagene TRANS GAL4-LXRb reporter, mRNA
Outline: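 Transient transfection HepG2 (multiplexed RTUs, GAL4-UAS); NR-Gal4 chimera; 24 h exposure; RNA → RT-PCR → 6-FAM primer extension → HpaI → CE; increase vs DMSO.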

[14] = ATG_M_06_TRANS: Attagene TRANS-FACTORIAL HepG2 Assay for M06 Transcription Factor (Internal Marker) (AID 2282983; active = hit-call score of the fitted dose curve at least 0.9, where 1 is the maximum); settings: HepG2 Attagene TRANS M06 internal marker reporter
Outline: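 After a 24 h chemical treatment of transfected HepG2, RNA underwent DNase I treatment, reverse transcription and reporter-specific PCR; labelled, HpaI-digested products were sized by capillary electrophoresis. Signal increase relative to DMSO defined activity.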

[15] = target: Nuclear receptor subfamily 4 group A member 2 (Homo sapiens) (UniProt P43354); experiment: ATG_NURR1_TRANS: Attagene TRANS-FACTORIAL HepG2 Assay for human Nuclear Receptor Related Protein 1 (NURR1) (AID 2282985; active = hit-call score of the fitted dose curve at least 0.9, where 1 is the maximum); settings: HepG2 Attagene TRANS reporter, mRNA readout
Chain of Nuclear receptor subfamily 4 group A member 2 (Homo sapiens) (P43354 whole entry, looked up, the tested form may be a part): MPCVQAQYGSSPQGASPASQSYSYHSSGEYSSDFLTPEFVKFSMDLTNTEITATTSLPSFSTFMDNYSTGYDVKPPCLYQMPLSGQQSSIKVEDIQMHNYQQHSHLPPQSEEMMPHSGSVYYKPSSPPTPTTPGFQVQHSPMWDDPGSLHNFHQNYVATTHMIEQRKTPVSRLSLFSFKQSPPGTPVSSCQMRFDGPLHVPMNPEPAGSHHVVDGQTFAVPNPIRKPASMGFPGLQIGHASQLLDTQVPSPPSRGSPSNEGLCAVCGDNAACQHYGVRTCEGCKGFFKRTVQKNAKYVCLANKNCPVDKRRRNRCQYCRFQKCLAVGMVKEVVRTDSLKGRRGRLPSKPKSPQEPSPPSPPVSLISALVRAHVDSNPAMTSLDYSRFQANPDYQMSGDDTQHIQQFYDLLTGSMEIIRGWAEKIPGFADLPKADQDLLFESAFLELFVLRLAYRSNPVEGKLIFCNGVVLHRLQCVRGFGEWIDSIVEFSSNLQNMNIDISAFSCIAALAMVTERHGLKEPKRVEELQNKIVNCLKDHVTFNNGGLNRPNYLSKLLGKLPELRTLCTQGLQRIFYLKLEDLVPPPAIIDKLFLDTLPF
Outline: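 Transient transfection of HepG2, human liver cells, with multiple GAL4-UAS reporter transcription units. Cells dosed 24 h, RNA isolated, reverse-transcribed, PCR-amplified, FAM-labelled, HpaI-digested, sized by capillary electrophoresis. DMSO served as negative control.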

[16] = target: Oxysterols receptor LXR-alpha (Homo sapiens) (UniProt Q13133); experiment: ATG_LXRa_TRANS: Attagene TRANS-FACTORIAL HepG2 Assay for human Liver X Receptor alpha (LXRa) (AID 2282980; active = hit-call score of the fitted dose curve at least 0.9, where 1 is the maximum); settings: HepG2 Attagene TRANS reporter, LXRa transactivation
Chain of Oxysterols receptor LXR-alpha (Homo sapiens) (Q13133 whole entry, looked up, the tested form may be a part): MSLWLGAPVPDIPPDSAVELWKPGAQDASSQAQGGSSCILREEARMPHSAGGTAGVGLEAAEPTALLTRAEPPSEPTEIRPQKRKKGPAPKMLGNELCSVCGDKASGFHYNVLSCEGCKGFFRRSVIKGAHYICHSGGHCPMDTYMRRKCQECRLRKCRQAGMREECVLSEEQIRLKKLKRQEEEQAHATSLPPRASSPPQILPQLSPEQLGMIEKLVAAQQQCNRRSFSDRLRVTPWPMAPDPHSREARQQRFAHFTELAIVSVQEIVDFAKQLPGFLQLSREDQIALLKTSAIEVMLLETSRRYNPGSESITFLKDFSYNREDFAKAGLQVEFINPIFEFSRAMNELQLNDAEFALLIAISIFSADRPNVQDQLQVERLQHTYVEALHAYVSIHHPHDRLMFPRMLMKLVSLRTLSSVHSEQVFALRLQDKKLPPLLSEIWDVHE
Outline: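 Read-out: reporter transcript levels by RT-PCR plus capillary electrophoresis, fluorescence intensity. Transiently transfected HepG2, exogenous NR-GAL4 chimera, GAL4-UAS reporters; 24 h compound exposure. Activity = increase over DMSO negative control.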

[17] = BSK_3C_TissueFactor: BioMAP Diversity Plus: 3C Assay for Tissue Factor Biomarker Activity (AID 2282997); settings: BioMAP 3C HUVEC, tissue factor biomarker readout; actives raise or lower the signal
Outline: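 Human vascular primary cells (umbilical vein endothelium) received test chemical; Tissue Factor was determined by ELISA at 24 h, and both gain and loss of signal versus DMSO were fitted.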

[18] = BSK_3C_uPAR: BioMAP Diversity Plus: 3C Assay for Urokinase-type plasminogen activator receptor (uPAR) Biomarker Activity (AID 2282998); settings: BioMAP 3C HUVEC, uPAR biomarker ELISA; actives raise or lower the signal
Outline: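 A multiplexed primary-cell system built on human umbilical vein endothelium was used, with chemical present for 24 h before reading. Cell-surface uPAR was detected by ELISA; signal change in either direction counted against DMSO.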

[19] = BSK_3C_VCAM1: BioMAP Diversity Plus: 3C Assay for Vascular cell adhesion molecule 1 (VCAM1) Biomarker Activity (AID 2282999); settings: BioMAP 3C HUVEC, VCAM1 ELISA, cytokine-stimulated; actives raise or lower the signal
Outline: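 Endothelial cells from human umbilical vein are treated with test chemical. At 24 h, VCAM-1 is measured by ELISA, and responses in either direction are fitted relative to DMSO.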

Measured: AC50

O=C1OCc2ccccc21
not listed: [13] | [14] | [15] | [16] | [17] | [18] | [19]
inactive: all other assays above

CC(C)(O)CCc1ccccc1
not listed: [4] | [16] | [17] | [18] | [19]
inactive: all other assays above

OC[C@H]1O[C@@H](O[C@H]2[C@H](O)[C@@H](O)[C@H](O)O[C@@H]2CO)[C@H](O)[C@@H](O)[C@H]1O
not listed: [3] | [4] | [9] | [13] | [14] | [17] | [18] | [19]
inactive: all other assays above

CCC(C)(C)c1cc(O)c(C(C)(C)CC)cc1O
active: [2] 3.06 µM | [5] 9.69 µM | [6] 12.3 µM | [7] 5.78 µM | [10] 3.81 µM | [12] 33.4 µM
inactive: [1] | [16] | [13] | [14] | [8] | [11]

COc1ccccc1O
inactive: [1] | [2] | [16] | [13] | [6] | [8] | [10] | [11] | [12]

CC1=CC(C)C(C=O)C(C)C1 (stereo not drawn) (tested in a mixture with another compound)
not listed: [3] | [9] | [16]
inactive: all other assays above

CCC(C)(CCCC(C)C)OC(C)=O (stereo not drawn)
not listed: [7] | [9] | [13] | [15] | [17] | [18] | [19]
inactive: all other assays above

NC(=O)c1cccnc1
inactive: [1] | [2] | [3] | [4] | [15] | [5] | [8] | [10] | [11] | [12]

CCCc1ccc(O)cc1
active: [10] 36 µM
not listed: [3] | [4] | [14] | [16] | [17] | [18] | [19]
inactive: all other assays above

C=C1CC[C@H]2O[C@]2(C)CC[C@@H]2[C@@H]1CC2(C)C
not listed: [3] | [17] | [18] | [19]
inactive: all other assays above
